Usually inhibition stands for the drop in the measured response relative to a control, in per cent.

Active and inactive are the calls of the source.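 Rule for the calls: active = visually confirmed hit in the image check and inhibition above 20%; inconclusive = visually confirmed hit but inhibition not above 20%; inactive = no visual hit in the image check.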

The experiment in a line: inhibitors of E-selectin induction by TNFa, primary screen, imaging, HUVEC, immunofluorescence, MLSMR starter and 10KST1 sets (AID 487).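 For inhibition: signal is fraction of cell area covered by stained E-selectin grains.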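 For nuclei count: 100% = median nuclei count of all wells on the same plate.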 The settings on record: HUVEC TNFalpha-induced E-selectin immunofluorescence imaging, at 2 µM; inhibition: stronger effect = higher value; nuclei count: measured here: cell number, toxicity.
In the case of `CCN(C(C)=O)c1nnc(CSc2nc3ccccc3s2)s1`, the nuclei count turned out to be 119% and the inhibition was -11.6% (inactive).
For `CC(=O)NC1(C(F)(F)F)NC(=O)N(CC(C)C)C1=O` (stereo not given) the same measures were 101% and -30.2% (inactive).
On the same counts, the results for `CCOc1ccc2nc(Nc3nc4c(c(=O)[nH]3)CCC4)nc(C)c2c1` are 110% and -9.2% (inactive).
Take `CCOC(=O)N1CCC(NC(=O)CCC(=O)N2CC(C)Oc3ccc(Cl)cc32)CC1` (stereo not given): the inhibition was 13.6% (inactive) and the nuclei count was 89%.
On the same counts, the results for `Cc1ccccc1C(=O)NC1CCN(Cc2nnnn2Cc2ccccc2)CC1` are -36.5% (inactive) and 111%.
With `Cc1ccc2c(c1)CCCN2C(=O)C1CCCO1` (stereo not given), the nuclei count is 86.9% and the inhibition is -84.4% (inactive).
For `CCCCc1ccc(NC(=O)C2CCCO2)cc1` (stereo not given) the same measures were 98.5% and -122% (inactive).
For `CC(=O)c1cccc(NC(=O)NCc2ccccn2)c1`, the nuclei count was found to be 119% and the inhibition was -41.1% (inactive).
For the compound `Cc1ccc(OC(=O)CCC(=O)OCCCC(F)(F)C(F)(F)F)cc1`, the nuclei count stood at 92.5% and the inhibition is 4.5% (inactive).
On the same counts, the results for `O=C(CSc1nc2ccccc2o1)NC(=O)NCc1ccco1` are 112% and -31.1% (inactive).
For `Cc1ccccc1CN1CCN(C(=O)c2cccc(F)c2)CC1`, the nuclei count is 119% and the inhibition was 2.5% (inactive).
On the same counts, the results for `CCOC(=O)C1=C(C)NC(=O)NC1c1ccc(Br)s1` (stereo not given) are 104% and 28.9% (inactive).
Regarding `COc1cccc(C(=O)n2cnnc2N)c1OC`, the inhibition is 41.5% (inactive) and the nuclei count worked out at 102%.
For `CN(C)S(=O)(=O)c1ccc(S(=O)(=O)N(Cc2ccco2)Cc2ccccc2Cl)cc1`, the inhibition is -58.4% (inactive) and the nuclei count came out at 99.8%.
Regarding `CCOc1ccc(S(=O)(=O)Nc2cccc(Cl)c2)cc1`, the nuclei count was 81.5% and the inhibition is -10.2% (inactive).
As for `CN(C)CCCN1C(=O)c2oc3ccc(Cl)cc3c(=O)c2C1c1cccnc1` (stereo not given), the inhibition is -27% (inactive) and the nuclei count amounted to 122%.
`COc1ccccc1N1CCN(Cc2nnnn2CCc2ccccc2)CC1`: the nuclei count came to 92% and the inhibition is -42.8% (inactive).
On the same counts, the results for `COc1ccc(-c2noc(COc3ccc(Cl)c(C)c3)n2)cc1` are 94.1% and -14% (inactive).
In the case of `CN(CC(=O)Nc1sccc1C#N)C1CCCCC1`, the inhibition is -27.2% (inactive) and the nuclei count was determined as 125%.
`COc1ccccc1-c1cc2nc(C)c(CCC(=O)NCc3ccco3)c(C)n2n1`: the inhibition was -41.8% (inactive) and the nuclei count came out at 111%.
For `Cc1cc(C)c2cc3c(ccn3C3OC[C@H](O)[C@H](O)[C@H]3O)cc2n1` (stereo not given in full) the same measures were -106% (inactive) and 95.9%.
On the same counts, the results for `CCOc1cc(NC(=O)c2ccccn2)c(OCC)cc1NC(=O)CC(C)C` are -76.1% (inactive) and 119%.
For `COc1ccc(S(=O)(=O)N(CCN2CCOCC2)Cc2cc(OC)ccc2OC)cc1`, the nuclei count was 113% and the inhibition is -100% (inactive).
Regarding `CC1(C)CC(=O)CC(C)(C)N1OC(=O)c1ccccn1`, the inhibition was -4.9% (inactive) and the nuclei count came out at 102%.
In the case of `Nc1ccc(-n2c(N)c(C(=O)NCc3ccc4c(c3)OCO4)c3nc4ccccc4nc32)cc1`, the nuclei count came to 117% and the inhibition is -16.4% (inactive).
For `CC12CCC(C(=O)O)(c3nc(C#N)c(C#N)nc31)C2(C)C` (stereo not given), the inhibition is -15.3% (inactive) and the nuclei count worked out at 106%.
For `CN(C)c1ccc(C(=O)OCC(=O)NC2CCCCC2)cc1` the same measures were -46.5% (inactive) and 110%.
On the same counts, the results for `CCOC(=O)N1CCN(Cc2nc3c(c(=O)[nH]c(=O)n3C)n2Cc2cc(C)ccc2C)CC1` are -103% (inactive) and 119%.
As to `C#CC1(O)CC(C)N(C)C(C)C1` (stereo not given), the inhibition is -76% (inactive) and the nuclei count stood at 186%.
In the case of `O=C(CN(CC1CCCO1)C(=O)CCC(=O)Nc1ccccn1)NCC1CCCO1` (stereo not given), the nuclei count is 122% and the inhibition was -8.5% (inactive).
On the same counts, the results for `CC(=O)c1ccc2c3c(cccc13)C(=O)N(c1c(C)nn(C)c1C)C2=O` are 97.5% and -14% (inactive).
On the same counts, the results for `CC(C)[C@H](NC(=O)NCc1ccc(Cl)cc1)C(=O)O` are 87.2% and 11.6% (inactive).
On the same counts, the results for `COc1ccc(-n2c(Cc3cccn3C)nnc2SCC(=O)Nc2cccc(Cl)c2)cc1` are 116% and 1.8% (inactive).
With `COC(=O)/C=c1\sc2ncnn2c1=O`, the inhibition was -34.9% (inactive) and the nuclei count was found to be 107%.
On the same counts, the results for `COCc1nnc(NC(=O)c2ccc(NC(C)=O)cc2)s1` are -22% (inactive) and 93.1%.
Regarding `Cc1cc(/C=N/n2cnnc2)c(C)n1-c1cccc(Cl)c1`, the inhibition is 40.1% (inactive) and the nuclei count is 46%.
For the compound `C=CCNC(=O)C1CC(=O)N(c2ccc(OCC(=O)Nc3ccc(OC)cc3)cc2)C1` (stereo not given), the inhibition was -93.7% (inactive) and the nuclei count worked out at 128%.
Turning to `Cc1cc2c(cc(C(=O)OCC(=O)NCc3cccs3)n2C(C)C)o1`, the nuclei count was determined as 95.3% and the inhibition is -156% (inactive).
For the compound `COc1ccc(C)cc1C(=O)CCC(=O)Nc1ccccc1N1CCOCC1`, the nuclei count came to 113% and the inhibition is -18.1% (inactive).
For the compound `CC(C)(C)c1ccc(-c2nnc(SCCC#N)n2C2CCCC2)cc1`, the inhibition is -2.3% (inactive) and the nuclei count was 97.3%.

The record behind these values is PubChem BioAssay.
